The record followed here is PubChem BioAssay (NCATS).

Records with an inconclusive call do not appear. The source made the active and inactive calls. Unless noted, the call rests on the fitted dose curve; in most records, active means well fitted curve in the direction sought with a large enough effect; inconclusive means small, poorly fitted or top-dose-only effect, or another doubt; inactive means no such curve, though single readings can be large; an effect the other way counts as inactive or inconclusive.

A short description of assay [1]: qHTS Assay for Lipid Storage Modulators (AID 1519; calls by dose curve; on activity change, negative = inhibition: on the % scale 0 is the no-effect control and ±100 the full control effect). As to conditions: Drosophila S3 cells, BODIPY lipid droplet/cell ratio, laser cytometry, cells loaded with oleic acid; for activity change, negative = inhibition: at 57.5 µM (top of the series). The procedure, abridged:
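Cells seeded at 5,000 per well were treated with compounds over a concentration series and loaded with oleic acid (400 uM, as added). Lipid droplet fluorescence (488 nm excitation, 500-530 nm channel) was read by laser-scanning cytometry and normalized to 20 uM Triacsin C.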
(In general: Quantitative high-throughput screening tests each substance at several concentrations.)

Assay [2] concerns the target DNA repair nuclease/redox regulator APEX1 (Homo sapiens) (UniProt P27695). Put plainly: qHTS Validation Assay for Inhibitors of the Human Apurinic/apyrimidinic Endonuclease 1 (APE1) (AID 1705;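 further: TAMRA fluorescence gain over two minutes as APE1 cuts a quenched THF abasic duplex; on the % scale 0 is the no-effect control and ±100 the full control effect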). The note with it: purified APE1 endonuclease activity, fluorescence, titration; series mostly up to 57.1 µM. An outline of the steps: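 Endonuclease activity of human APE1 is followed as dequenching when the enzyme incises a tetrahydrofuran abasic site in a short duplex labelled 5'-TAMRA/3'-BHQ-2 (50 nM final), after 15 min enzyme–compound preincubation at room temperature.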

A short description of assay [3]: Counterscreen for APE1 Inhibitors: Fluorescent Dye Displacement Validation Assay (AID 1707).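 Further: plate controls were ThO with dsDNA and no compound for no effect and ThO without dsDNA for full effect.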 As to conditions: fluorescent dye displacement from DNA; series mostly up to 57.1 µM. An outline of the steps: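 Thiazole Orange (250 nM) bound to 50 nM TAMRA-labelled dsDNA with tetrahydrofuran abasic site; displacement by DNA-binding compounds lowers fluorescence. Buffer 50 mM Tris-HCl pH 7.5, 50 mM NaCl, 2 mM MgCl2, 0.01% Tween-20; endpoint read at 480/540 nm.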
(In general: Counterscreens check selectivity or assay interference.)

The nature of assay [4]: qHTS for differential inhibitors of proliferation of Plasmodium falciparum line GB4 (AID 1816).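 Further: parasite growth measured after 72 h incubation.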 Further: potency means the concentration at half of the fitted maximal effect.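 On activity change, negative = inhibition: 0% = vehicle DMSO and -100% = reference inhibitor.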 The note with it: Potency: Plasmodium falciparum GB4 proliferation inhibition; series mostly up to 28.7 µM.
Assay [5] is described as follows: qHTS for differential inhibitors of proliferation of Plasmodium falciparum line 3D7 (AID 1876). Further: potency means the concentration at half of the fitted maximal effect. As to conditions: P. falciparum 3D7 proliferation inhibition; series mostly up to 28.7 µM.
Assay [6] can be described thus: qHTS for differential inhibitors of proliferation of Plasmodium falciparum line W2 (AID 1883).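 Further: potency means the concentration at half of the fitted maximal effect; parasites grown with compound for 72 h before lysis and staining.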 As to conditions: Potency: Plasmodium falciparum W2 proliferation inhibition; series mostly up to 28.7 µM.
Assay [7] can be described thus: qHTS for differential inhibitors of proliferation of Plasmodium falciparum line HB3 (AID 1886).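 Further: parasites grown with compound for 72 h before SYBR Green readout.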 Further: potency means the concentration at half of the fitted maximal effect.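 On activity change, negative = inhibition: plate controls were vehicle for no effect and reference inhibitor for full effect.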 The note with it: Potency: Plasmodium falciparum HB3 proliferation inhibition; series mostly up to 28.7 µM.
Assay [8] can be described thus: qHTS Assay for Modulators of Human Peripheral Myelin Protein 22 (PMP22) Expression/Activity (AID 1967; active means well fitted curve in the direction sought with a large enough effect in the signal ratio; the % refers to the signal ratio;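 further: 0% = untreated cells and 100% end not stated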). The note with it: Cell-based PMP22 reporter, dual-color luciferase ratio, mouse Pmp22 promoter in mouse Schwann cells; series mostly up to 115 µM. The procedure, abridged:
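Quantitative HTS in a mouse Schwann cell line expressing dual click beetle luciferases: Pmp22 promoter (green) and control EF-alpha promoter (red). After 24h treatment, corrected green/red signal ratio gave %Activity relative to untreated cells.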

The target of assay [9] is ATP-dependent DNA helicase Q1 (Homo sapiens) (UniProt P46063). Put plainly: qHTS Validation Assay for Inhibitors of RecQ-Like Dna Helicase 1 (RECQ1) (AID 2353).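 Further: plate controls were DMSO vehicle for no effect and enzyme-free control for full effect.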 The note with it: recombinant RECQ1 helicase DNA unwinding assay; series mostly up to 25.6 µM. An outline of the steps: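 50 nM RECQ1T1 preincubated 15 min with compound in Tris pH 8.0 buffer with MgCl2, DTT, Tween-20 and 2.5 ug/ml poly(dI-dC); started with 200 nM TAMRA/BHQ-2 forked duplex and 2 mM ATP. Unwinding read as fluorescence (525/598 nm), two reads 2 h apart.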

Assay [10] is described as follows: Cytometric Cell-Based qHTS for Inhibitors of the mTORC1 Signaling Pathway in MEF (Tsc2-/-, p53-/-) Cells (AID 2660).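 Further: percent of cells above a phospho-rpS6 to PI ratio cutoff in each well; plate controls were DMSO for no effect and rapamycin for full effect.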 As to conditions: mTORC1 pathway cytometry; series mostly up to 38.3 µM. An outline of the steps: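 Tsc2-/-, p53-/- MEFs (empty vector) exposed to compound 24 h at 37 C, fixed, stained with Alexa-488 anti-phospho-rpS6 Ser235/236 and propidium iodide. Acumen laser scanning; phospho-S6/PI ratio thresholded against 7.5 nM rapamycin, reported as % positive cells.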

Assay [11] in a line: High Content Imaging Cell-Based qHTS for Inhibitors of the mTORC1 Signaling Pathway in MEF (Tsc2-/-, p53-/-) Cells (AID 2666).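 Further: percent of cells scored positive for phospho-rpS6 Ser235/236 immunostaining by imaging.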 As to conditions: series mostly up to 38.3 µM. An outline of the steps:
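Phospho-rpS6 (Ser235/236) immunofluorescence, normalized and scored as % positive cells using rapamycin and DMSO controls, was read in empty-vector Tsc2-/-, p53-/- MEFs after 24 h compound exposure at 37 C; propidium iodide counted cells.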

In assay [12] the target is Endonuclease 4 (Escherichia coli (strain K12)) (UniProt P0A6C1). Kind of assay: Counterscreen for APE1 Inhibitors: qHTS Validation Assay for Inhibitors of Endonuclease IV (AID 1708). Further: on the % scale 0 is the no-effect control and ±100 the full control effect. As to conditions: E. coli endonuclease IV, DNA cleavage fluorescence; series mostly up to 57.1 µM. An outline of the steps: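 E. coli EndoIV at 2 nM final, preincubated 15 min at room temperature with compound, then 50 nM TAMRA/BHQ-2 THF abasic-site duplex added. Buffer: 50 mM Tris-HCl pH 7.5, 50 mM NaCl, 2 mM MgCl2, 1 mM DTT, 0.01% Tween-20. Kinetic fluorescence increase, third minus first read.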

Assay [13] in a line: qHTS for differential inhibitors of proliferation of Plasmodium falciparum line 7G8 (AID 1815).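 Further: parasite growth measured after three days of incubation.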 Further: potency means the concentration at half of the fitted maximal effect.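 On activity change, negative = inhibition: plate controls were vehicle wells for no effect and reference inhibitor wells for full effect.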 The note with it: Plasmodium falciparum 7G8 proliferation inhibition; series mostly up to 28.7 µM.
Assay [14] is described as follows: qHTS for differential inhibitors of proliferation of Plasmodium falciparum line Dd2 (AID 1882). Further: nearly all actives have a fitted effect of over 65% in size. Further: potency means the concentration at half of the fitted maximal effect.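 On activity change, negative = inhibition: plate controls were DMSO vehicle for no effect and 0.29 µM artemisinin for full effect.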 As to conditions: Potency: Plasmodium falciparum Dd2 proliferation inhibition; series mostly up to 28.7 µM. The procedure, abridged: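 Dd2-infected erythrocytes (0.3% parasitemia, 2.5% hematocrit final) incubated with compound 72 h at 37 C, 5% CO2; lysed with saponin/Triton buffer containing SYBR Green I, incubated overnight in the dark, then read by fluorescence (485/535 nm). Normalized to 0.29 uM artemisinin and DMSO.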

Assay [15] addresses RecQ-like DNA helicase BLM (Homo sapiens) (UniProt P54132). Kind of assay: qHTS Validation Assay for Inhibitors of Bloom's syndrome helicase (BLM) (AID 2364).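 Further: plate controls were DMSO vehicle for no effect and enzyme-free control for full effect.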 As to conditions: BLM helicase DNA unwinding, fluorescence, in vitro; series mostly up to 57.1 µM. The procedure, abridged:
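50 nM BLM preincubated 15 min at room temperature with compound in pH 8.0 Tris buffer containing 2.5 ug/ml poly(dI-dC); started with 200 nM TAMRA/BHQ-2 forked duplex and 2 mM ATP (final). Unwinding read as TAMRA fluorescence increase, two reads 2 h apart.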

Assay [16] can be described thus: qHTS for differential inhibitors of proliferation of Plasmodium falciparum line D10 (AID 1877).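 Further: parasites grown with compound for 72 h before DNA staining.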 Further: potency means the concentration at half of the fitted maximal effect.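 On activity change, negative = inhibition: plate controls were vehicle wells for no effect and reference inhibitor wells for full effect.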 The note with it: series mostly up to 28.7 µM.
The target in assay [17] is Ferritin light chain (Equus caballus) (UniProt P02791). Put plainly: qHTS Validation Assay for Identification of Novel General Anesthetics (AID 2323). Further: on the % scale 0 is the no-effect control and ±100 the full control effect. The note with it: horse apoferritin, anesthetic-site fluorescent probe displacement; series mostly up to 76.9 µM. The procedure, abridged: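 Apoferritin from horse spleen (10 uM) was mixed with 1-aminoanthracene at 50% saturation in PBS, then compounds were added. After 10 min at room temperature, fluorescence was read (ex 380 nm, em 535 nm) and normalized to free-probe and complex controls.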

[18] abbreviates: measured here: cell count channel max response.
Where [19] appears, read: measured here: lipid channel max response.

DNA repair nuclease/redox regulator APEX1 (Homo sapiens), sequence (P27695 whole entry, looked up): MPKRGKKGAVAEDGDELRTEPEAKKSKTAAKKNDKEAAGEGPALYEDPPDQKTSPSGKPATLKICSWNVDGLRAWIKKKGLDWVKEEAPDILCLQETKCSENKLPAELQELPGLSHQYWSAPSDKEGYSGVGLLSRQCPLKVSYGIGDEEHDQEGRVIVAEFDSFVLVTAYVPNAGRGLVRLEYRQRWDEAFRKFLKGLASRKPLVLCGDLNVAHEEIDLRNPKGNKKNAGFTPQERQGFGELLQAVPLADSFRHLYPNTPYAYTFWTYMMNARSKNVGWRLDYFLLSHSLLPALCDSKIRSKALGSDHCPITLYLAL
ATP-dependent DNA helicase Q1 (Homo sapiens), sequence (P46063 whole entry, looked up): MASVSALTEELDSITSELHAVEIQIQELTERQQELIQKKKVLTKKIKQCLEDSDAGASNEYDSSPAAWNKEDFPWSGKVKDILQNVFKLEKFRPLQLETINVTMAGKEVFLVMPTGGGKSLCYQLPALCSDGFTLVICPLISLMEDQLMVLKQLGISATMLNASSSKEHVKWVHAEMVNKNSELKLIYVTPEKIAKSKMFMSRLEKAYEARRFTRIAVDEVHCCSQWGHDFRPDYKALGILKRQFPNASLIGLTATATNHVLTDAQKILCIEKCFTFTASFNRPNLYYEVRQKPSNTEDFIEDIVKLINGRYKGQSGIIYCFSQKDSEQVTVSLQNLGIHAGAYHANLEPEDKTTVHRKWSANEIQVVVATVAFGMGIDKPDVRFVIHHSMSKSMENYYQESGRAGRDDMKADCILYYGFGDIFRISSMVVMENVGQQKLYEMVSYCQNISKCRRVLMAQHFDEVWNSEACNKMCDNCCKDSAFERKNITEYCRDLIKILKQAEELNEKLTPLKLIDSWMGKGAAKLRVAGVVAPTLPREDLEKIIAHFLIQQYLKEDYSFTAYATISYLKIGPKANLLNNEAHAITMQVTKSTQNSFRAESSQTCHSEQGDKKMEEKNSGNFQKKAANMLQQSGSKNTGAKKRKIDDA
Ferritin light chain (Equus caballus), sequence (P02791 2-175 limits assumed): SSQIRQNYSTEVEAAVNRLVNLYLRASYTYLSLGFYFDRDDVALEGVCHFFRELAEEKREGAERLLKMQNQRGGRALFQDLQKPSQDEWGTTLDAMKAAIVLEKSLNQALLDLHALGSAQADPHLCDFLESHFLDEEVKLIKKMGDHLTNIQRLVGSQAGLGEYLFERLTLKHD
RecQ-like DNA helicase BLM (Homo sapiens), sequence (P54132 whole entry, looked up): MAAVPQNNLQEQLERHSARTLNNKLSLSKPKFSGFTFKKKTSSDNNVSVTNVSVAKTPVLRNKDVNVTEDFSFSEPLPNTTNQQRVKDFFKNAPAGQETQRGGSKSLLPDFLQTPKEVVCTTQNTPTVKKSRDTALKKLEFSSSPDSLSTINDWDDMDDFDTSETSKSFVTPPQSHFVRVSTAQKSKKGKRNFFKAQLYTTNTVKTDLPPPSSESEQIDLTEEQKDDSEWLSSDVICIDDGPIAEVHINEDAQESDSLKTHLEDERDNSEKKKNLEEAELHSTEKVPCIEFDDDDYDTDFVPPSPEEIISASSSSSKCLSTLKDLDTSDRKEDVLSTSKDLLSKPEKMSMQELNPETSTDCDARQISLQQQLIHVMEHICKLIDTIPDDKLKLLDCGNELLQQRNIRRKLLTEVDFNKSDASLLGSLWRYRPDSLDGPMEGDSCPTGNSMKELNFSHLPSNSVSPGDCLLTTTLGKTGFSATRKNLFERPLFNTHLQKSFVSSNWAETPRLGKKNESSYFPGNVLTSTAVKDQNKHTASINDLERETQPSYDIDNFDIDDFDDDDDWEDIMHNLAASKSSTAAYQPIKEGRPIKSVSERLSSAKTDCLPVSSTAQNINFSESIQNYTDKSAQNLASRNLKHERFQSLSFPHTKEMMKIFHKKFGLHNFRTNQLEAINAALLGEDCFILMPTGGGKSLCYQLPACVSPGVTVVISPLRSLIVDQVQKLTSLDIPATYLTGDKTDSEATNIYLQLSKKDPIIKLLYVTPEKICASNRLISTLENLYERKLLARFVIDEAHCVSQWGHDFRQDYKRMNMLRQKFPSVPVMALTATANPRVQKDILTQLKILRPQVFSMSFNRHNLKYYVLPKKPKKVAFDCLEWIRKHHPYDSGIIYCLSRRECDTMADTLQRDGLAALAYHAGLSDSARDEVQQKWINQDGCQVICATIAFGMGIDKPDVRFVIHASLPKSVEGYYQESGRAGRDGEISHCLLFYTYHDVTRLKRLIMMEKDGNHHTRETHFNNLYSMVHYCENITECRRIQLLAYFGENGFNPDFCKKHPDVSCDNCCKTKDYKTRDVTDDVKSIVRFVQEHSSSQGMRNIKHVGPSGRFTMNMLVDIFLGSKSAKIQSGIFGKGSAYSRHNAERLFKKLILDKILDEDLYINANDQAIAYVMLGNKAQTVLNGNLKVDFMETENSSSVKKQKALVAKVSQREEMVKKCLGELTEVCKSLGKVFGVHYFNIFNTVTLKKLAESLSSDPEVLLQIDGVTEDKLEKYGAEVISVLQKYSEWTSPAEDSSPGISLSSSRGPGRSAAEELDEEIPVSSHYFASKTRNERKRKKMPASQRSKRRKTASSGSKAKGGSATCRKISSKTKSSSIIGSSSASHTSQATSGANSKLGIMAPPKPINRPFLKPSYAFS

In the case of `CCN(CCCl)Cc1ccccc1Br`, the activity change, negative = inhibition in assay [1] is -2.24% (inactive). For the same molecule, the figures for the max response in [1] (setting [18]) and in assay [1] (setting [19]) were 32.6% and 31.1%, respectively. Besides, the Potency result in assay [2], in assay [3], in assay [9], in assay [10] and in assay [11] was “inactive” in each case. Besides, the Potency in [4] is 12.6 µM (active); in assay [5], 10 µM (active); in [6], 11.2 µM (active); in [7], 10 µM (active). Also, in assay [8], the result was inactive.

Consider `NC(N)=Nc1ccc2[nH]c3c(c2c1)C[C@@]1(O)[C@H]2Cc4ccc(O)c5c4[C@@]1(CCN2CC1CC1)[C@H]3O5`, for which, in assay [1], the activity change, negative = inhibition is -5.63% (inactive). In addition, the results for the max response in [1] (setting [18]) and in assay [1] (setting [19]) were -1.13% and -6.88%, respectively. Moreover, the Potency entry in assay [2], in assay [3], in assay [12], in assay [13], in assay [5] and in [14] was “inactive” throughout. The Potency result in assay [7], in assay [9] and in assay [15] was “inactive” each time.

For the molecule `C=CCN1CC[C@]23c4c5ccc(O)c4O[C@H]2/C(=N/NC(=O)c2ccccc2)CC[C@@]3(O)[C@H]1C5`, the activity change, negative = inhibition in assay [1] is -1.45% (inactive). Moreover, the max response in assay [1] (setting [18]) was -18.8%; in assay [1] (setting [19]), -20.5%. In addition, the Potency entry in assay [2], in assay [3], in [12], in [9], in assay [10] and in assay [11] was “inactive” throughout. The Potency was 10 µM (active) in [13]; 8.91 µM (active) in [4]; 10 µM (active) in [5]; 3.16 µM (active) in [16]; 3.16 µM (active) in assay [6]; 11.2 µM (active) in assay [7]. The outcome in [8] and in assay [17] was inactive.

On to `CN(C(=O)Cc1ccc(Cl)c(Cl)c1)C(CN1CCCC1)c1cccc(OCC(=O)O)c1` (configuration not stated), for which the activity change, negative = inhibition in assay [1] was 2.91% (inactive). Moreover, the max response in [1] (setting [18]) came out at 8.86%; in [1] (setting [19]) it was 13%. In addition, the Potency result in assay [2], in assay [3], in assay [12], in assay [5], in assay [14] and in assay [7] was “inactive” each time. Further, the Potency entry in [9], in assay [15], in [10] and in assay [11] was “inactive” throughout. Further, the Potency in [6] is 14.1 µM (active). Further, the call in assay [17] was inactive.

On to `COC(=O)N1CCN(C(=O)Cc2ccc(Cl)c(Cl)c2)C(CN2CCCC2)C1` (configuration not stated), for which, in assay [1], the activity change, negative = inhibition is 0.712% (inactive). The max response came to 7.98% in assay [1] (setting [18]) and 7.35% in assay [1] (setting [19]). Also, the Potency entry in assay [2], in [3], in assay [12], in assay [9], in assay [10] and in assay [11] was “inactive” in each case. Besides, the Potency in [13] was 12.6 µM (active); in assay [4] it was 10 µM (active); in assay [14] it was 7.94 µM (active); in assay [6], 2.82 µM (active). The molecule was called inactive in [17].

Take `N[C@@H](CCl)C(=O)O`: the Potency entry in assay [2], in [3], in [12], in assay [13], in assay [4] and in [5] was “inactive” throughout. Also, the Potency result in assay [16], in [14], in [7], in assay [9], in [10] and in assay [11] was “inactive” each time. In [17], the molecule was called inactive.

In the case of `NCCc1ccc(S(=O)(=O)F)cc1`, the Potency entry in [2], in [3], in assay [12], in assay [13], in assay [4] and in [5] was “inactive” in each case. In addition, the Potency result in assay [16], in [14], in assay [7], in [9], in assay [15] and in [10] was “inactive” each time. The Potency entry in [11] was “inactive”. Besides, the result in assay [8] and in [17] was inactive.

Consider `C=CCN1CCC23c4c5ccc(O)c4O[C@H]2C(=O)CC[C@@]3(O)C1C5` (some centres not stated), for which the Potency entry in assay [2], in assay [3], in assay [12], in assay [13], in [4] and in assay [5] was “inactive” in each case. The Potency result in [16], in [14], in assay [7], in [9], in assay [10] and in assay [11] was “inactive” each time. In addition, the molecule was called inactive in [17].
